Assay results from PubChem BioAssay (NCATS).
Inconclusive results are not listed. The call rests on the fitted dose curve; in most records, active means well fitted inhibition curve with a large enough effect; inconclusive means small, poorly fitted or top-dose-only effect; inactive means flat fitted curve, though single readings scatter.

system: Zika virus NS2B-NS3 protease; assay: Primary screen GU AMC qHTS for Zika virus inhibitors (AID 1347154); conditions: Zika NS2B-NS3 unlinked protease, AMC fluorogenic substrate; series mostly up to 54.1 µM; activity change, negative = inhibition: at the top concentration;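 further: 0% = no-inhibitor control and -100% = no-enzyme control; nearly all actives have a fitted effect of over 70% in size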
In short: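 Fluorogenic AMC-substrate cleavage by noncovalent NS2B-NS3 protease complex (25 nM, pH 8.0 Tris buffer with Tween 20) followed for 15 minutes at room temperature (~20% conversion). Percent inhibition from ex340/em450 signal change, fitted by 4-parameter Hill equation.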

Activity change, negative = inhibition, inactive:
CC(C)CC(NC(=O)NC(CCC(=O)O)C(=O)O)C(=O)O (stereo not given) -3.77%
CCCCC[C@H](O)/C=C/[C@@H]1[C@H]2C/C(=C/CCCC(=O)O)C[C@H]2C[C@H]1O -0.0161%
O=C(Nc1ccc([N+](=O)[O-])cc1O)Nc1ccccc1Br -4.49%
CCCCCCCCCCCCCCC[C@@H](O)[C@H](CO)NC(=O)CCCCCCC 6.97% [at 6.83 µM]
CN(C)CCC1(c2ccc(Cl)cc2)Cc2ccccc2C(=O)O1 (stereo not given) 16.6%
O=C(O)C1CC(CCCP(=O)(O)O)CCN1 (stereo not given) 11.8%
O=C(C1CCCCC1)N(CCN1CCN(c2ccccc2CO)CC1)c1ccccn1 6.58%
CCCCCCCCCCCCCC(=O)N[C@@H](C)[C@H](O)c1ccccc1 10.8% [at 6.83 µM]
CN(CCc1ccc(Cl)c(Cl)c1)CC(O)COc1ccc(NS(C)(=O)=O)cc1 (stereo not given) 8.93%
O=C(O)C(Cc1ccc2c(c1)oc1ccccc12)NCP(=O)(O)O (stereo not given) 9.27%
Nn1cc(Br)c(=O)[nH]c1=O -1.76%
CN(Cc1ccccc1)C(=O)[C@H](Cc1ccc2ccccc2c1)NC(=O)[C@@H]1C[C@@H](O)CN1C(=O)c1cn(C)c2ccccc12 -8.38%
O=C(NCCCN1CCCCCC1)C(c1ccccc1)C1CCCCC1 (stereo not given) 2.33%
CC[C@@H]1Cn2c(c3nc(-c4cc(Cl)cc(Cl)c4Cl)nc-3n(C)c2=O)N1 48.4%
c1ccc(COCCCc2cnc[nH]2)cc1 10.3%
C=C1O[C@@](CO)(n2cnc3c(N)ncnc32)[C@H](O)[C@@H]1O 12.2% [at 104 µM]
Nc1nc2c([nH]c(=O)n2[C@@H]2O[C@H](CO)[C@@H](O)[C@H]2O)c(=O)[nH]1 7.35% [at 6.83 µM]
O=C1NN(C(=O)Nc2ccc(Br)cc2)C(c2ccccc2)C1c1ccccc1 (stereo not given) -17.9%
C/C=C1/C(=O)C[C@@H]2[C@H]3CCC4=CC(=O)CC[C@]4(C)[C@@H]3CC[C@]12C 16.5%
O=c1[nH]cnc2c1ncn2C1O[C@H](CO)[C@@H](O)[C@H]1O (stereo not given in full) 9.34%
CCOC(=O)C1OC1C(=O)NC(CC(C)C)C(=O)NCCC(C)C (stereo not given) 6.92% [at 104 µM]
Cc1nc2c(c(=O)[nH]1)CSCC2 4.07%
CC12CCC3C(CCC4CC(O)CCC43C)C1CC=C2c1ccccc1 (stereo not given) 10.4%
C[C@H](CCC(=O)NCC(=O)O)C1CC[C@H]2[C@H]3C(C[C@H](O)[C@]12C)[C@@]1(C)CC[C@@H](O)C[C@H]1C[C@H]3O (stereo not given in full) 7.09%
OCC(O)COc1cccc2ccccc12 (stereo not given) 10.9%
Cc1ccc(CC2(O)CCN(CCOc3ccc(O)cc3)CC2)cc1 2.58%
CC(C)c1cc(/C=C(\C#N)C(=O)NCCCc2ccccc2)cc(C(C)C)c1O -5.19%
CCCCCCCCCCCCCCCCOCC(COP(=O)([O-])OCC[N+](C)(C)C)OC (stereo not given) 5.04% [at 6.83 µM]
Cc1c(C(=O)N(C)C2CCCCC2)sc2nc3ccc(N)cc3n12 7.6%
NC(C(=O)O)c1ccc(P(=O)(O)O)cc1 (stereo not given) 3.78%
Nc1ncnc2c1ncn2[C@@H]1O[C@H](COP(=O)(O)OP(=O)(O)CP(=O)(O)O)[C@@H](O)[C@H]1O 0.833%
CC[C@@H](C)[C@H](NS(=O)(=O)c1cccc2ccccc12)C(=O)N[C@H](C=O)Cc1c[nH]c2ccccc12 14.2%
CCCCCCCCCCCCCCCCOCC(CO)OC(C)=O (stereo not given) 15.1% [at 6.83 µM]
O=C(NCCCCN1CCN(c2cccc(Cl)c2Cl)CC1)c1ccc2c(c1)Cc1ccccc1-2 12.3%
C[C@H](N)CCP(=O)(O)O 8.2%
CCCNC(=O)[C@H]1O[C@@H]1C(=O)N[C@H](C(=O)N1CCC[C@H]1C(=O)OC)[C@@H](C)CC 3.93%
Cc1nn(C)c2nc(NNC(=O)Nc3cc(Cl)nc(Cl)c3)cc(C(C)C)c12 1.41%
COCCNC(=O)COc1ccc(OCCNC[C@H](O)COc2ccccc2)cc1 15.4%
O=C1CC2(CCCC2)CC(=O)N1CCCCNCC1COc2ccccc2O1 (stereo not given) 11.4%
CC#CC(=O)Nc1cc2c(Nc3ccc(F)c(Cl)c3)ncnc2cn1 -8.03%
